TDP1 block = qHTS Assay for Inhibitors of Tyrosyl-DNA Phosphodiesterase (TDP1); recombinant TDP1, AlphaScreen DNA substrate cleavage; Potency, µM (titrated, usually from 130 µM), without a hit: top-dose activity change, negative = inhibition, hits mostly inhibitors; 350,000 tested, 0.28% active; note: % is set by controls: 0 for no effect and ±100 for the full control effect; nearly all actives have a fitted effect of over 40% in size
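Here, a 5' biotin and 3' phosphotyrosine-FITC DNA oligonucleotide reports Tdp1 activity: intact substrate bridges AlphaScreen beads, while cleavage leaves a 3' phosphate and drops signal. All incubations at room temperature.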
JMJD2A Tudor inh = qHTS Assay for Inhibitors of JMJD2A-Tudor Domain | Lysine-specific demethylase 4A (Homo sapiens), O75164 | AlphaScreen JMJD2A-Tudor / H3K4me3 peptide binding | Potency, µM (top dose mostly 114 µM), for the others: at the top dose activity change, negative = inhibition, usual class: inhibitors | 390,000 tested, 4.4% active | AID 504339, 2011; note: % is set by controls: 0 for no effect and ±100 for the full control effect; nearly all actives have a fitted effect of over 50% in size
HP1b chromo inh = HTS for Inhibitors of HP1-beta Chromodomain Interactions with Methylated Histone Tails; Chromobox protein homolog 1 (Homo sapiens), P83916; AlphaScreen HP1-beta / biotin-H3K9me3 peptide binding; Potency, µM (top dose mostly 114 µM), for inactives: at the highest dose activity change, negative = inhibition, hits mostly inhibitors; 390,000 tested, 0.56% active; note: nearly all actives have a fitted effect of over 70% in size
Target sequence (P83916 whole entry, looked up): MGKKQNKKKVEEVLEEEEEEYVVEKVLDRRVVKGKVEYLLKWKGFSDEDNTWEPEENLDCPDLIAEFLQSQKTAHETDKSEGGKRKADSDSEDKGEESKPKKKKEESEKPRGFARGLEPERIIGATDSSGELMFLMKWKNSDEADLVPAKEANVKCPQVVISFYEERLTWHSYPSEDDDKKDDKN
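Compound inhibition of the preformed complex between 50 nM HP1-beta and 50 nM biotinylated H3K9me3 peptide was read by AlphaScreen. Buffer was PBS pH 7.4 with 0.01% Tween-20. Incubations ran 30 min at room temperature, with 10 ug/mL donor/acceptor beads.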
Sfp PPTase inh = qHTS Assay for Inhibitors of Bacillus subtilis Sfp phosphopantetheinyl transferase (PPTase); 4'-phosphopantetheinyl transferase ffp (Bacillus subtilis), Q9F4F7; Biochemical Sfp PPTase activity, qHTS; Potency, µM, without a hit: largest response in the series, negative = inhibition, actives largely listed as inhibitors; 310,000 tested, 3.5% active; AID 1490, 2009;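 note: the enzyme is Sfp with the accession as filed and its product quenches rhodamine fluorescence; 0% = enzyme reaction without inhibitor and -100% = no enzyme wells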
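Fluorescence-quenching assay: 15 nM Sfp-PPTase preincubated 15 min at room temperature with compound, then 5 uM rhodamine-CoA and 12.5 uM BHQ-2-labelled YbbR peptide added. Fluorescence (ex 525/em 598 nm) read at start and after 30 min; difference gives rate.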
G9a block = qHTS Assay for Inhibitors of Histone Lysine Methyltransferase G9a. Histone-lysine N-methyltransferase EHMT2 (Homo sapiens), Q96KQ7. Potency, µM (titrated, usually from 102 µM), inactives show at the top dose activity, negative = inhibition, hits mostly inhibitors. G9a H3K9 monomethylation, AlphaScreen, 2 h. 350,000 tested, 8.8% active; note: % is set by controls: 0 for no effect and ±100 for the full control effect; nearly all actives have a fitted effect of over 75% in size
Target sequence (Q96KQ7 913-1193 limits assumed): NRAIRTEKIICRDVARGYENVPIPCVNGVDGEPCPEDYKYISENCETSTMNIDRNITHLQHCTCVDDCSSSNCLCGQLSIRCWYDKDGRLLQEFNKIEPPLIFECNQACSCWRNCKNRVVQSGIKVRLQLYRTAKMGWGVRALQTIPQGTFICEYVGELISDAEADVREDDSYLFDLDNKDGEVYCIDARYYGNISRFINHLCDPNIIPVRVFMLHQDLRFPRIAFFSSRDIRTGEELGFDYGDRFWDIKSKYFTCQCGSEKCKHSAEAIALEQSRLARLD
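Step 1: enzyme (final 20 nM) with compound, 15 min RT. Step 2: substrate peptide 500 nM and SAM 20 uM, 2 h RT. Step 3: anti-H3K9me1 antibody and AlphaScreen beads, 10 min, then plate read.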
BAZ2B block = qHTS Assay for Inhibitors of BAZ2B | Bromodomain adjacent to zinc finger domain protein 2B (Homo sapiens), Q9UIF8 | 360,000 tested, 4.4% active | Potency, µM (doses to about 114 µM), for the others: top-dose activity change, negative = inhibition, hits mostly inhibitors | AlphaScreen BAZ2B-H3K14Ac peptide displacement | AID 504333, 2011; note: % is set by controls: 0 for no effect and ±100 for the full control effect; nearly all actives have a fitted effect of over 60% in size
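BAZ2B (50 nM) with biotin-H3(5-23)K14Ac peptide (50 nM) in PBS pH 7.4, 0.01% Tween-20, preformed 30 min, then compound 30 min at room temperature; top concentration 110uM. AlphaScreen streptavidin donor/nickel chelate acceptor beads (10 ug/mL final), 20 min dark, signal read.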
Active calls of the source: *; ? = inconclusive; · = no result given; ! = not active in a repeat; [ ] = another dose, or the depositor's remark. An excerpt weighted towards active compounds, which were near 12% of everything screened. Calls come from the whole dose curve; as a rule, active = well fitted curve in the direction sought with a large enough effect; inconclusive = small, poorly fitted or top-dose-only effect, or another doubt; inactive = no such curve, though single readings can be large; an effect the other way counts as inactive or inconclusive. Potency is the fitted concentration of half-maximal effect.

SMILES	TDP1 block	JMJD2A Tudor inh	HP1b chromo inh	Sfp PPTase inh	G9a block	BAZ2B block
COc1ccc(N2CCN(S(=O)(=O)c3ccc(Cl)s3)CC2)cc1	0.0%	-10.0%	-4.8%	-5.2%	-24.6%	-17.2%
NCCCC[C@@H]1NC(=O)[C@H](CCC(=O)O)NC(=O)c2cc([N+](=O)[O-])cc(I)c2OCC[C@@H](C(N)=O)NC1=O	6.6%	?	-6.9%	9.3%	31.6µM*	?
Cc1cc(/C=C2\NC(=O)N(Cc3ccc(Cl)cc3)C2=O)c(C)n1C	9.4%	-28.8%	21.9%	0.3%	15.8µM*	-28.4%
COC(=O)c1c[nH]c(=S)n1Cc1ccccc1	·	2.82µM*	18.1%[57 µM]	·	·	·
Nc1nnn(CC(=O)N/N=C/C=C/c2ccccc2)n1	·	1.7%	18.4%	5.0%	?	-20.9%
C/C(Cn1nnc([N+](=O)[O-])n1)=N\NC(=O)c1ccccc1O	2.6%	44.7µM*	8.8%	-6.9%	-4.7%	1.9%
Cc1nc(-c2ccc(S(=O)(=O)N3CCN(c4ccccc4F)CC3)cc2)co1	-12.1%	?	5.1%[57 µM]	·	-30.6%[59 µM]	-34.2%
CC(C)(C)Nc1cccccc1=O	0.0%	-9.2%[11.4 µM]	41.6%	-20.8%	44.7µM*	-2.9%
Cc1cc(C)nc(Nc2nc(-c3ccccc3)cs2)n1	4.4%	-9.5%	21.1%	-17.6%	·	-1.8%
O=C(Nc1ccc2cn[nH]c2c1)c1c(Cl)cccc1Cl	-5.3%	?	1.1%	39.8µM*	1.78µM*	50.1µM*
CCOC(=O)Cc1csc(NC(=O)c2ccco2)n1	4.4%	79.4µM*	15.3%	-1.0%	-5.0%[12.7 µM]	-2.6%
CCCCOCCCNS(=O)(=O)c1ccccc1	-2.0%	0.0%	18.8%	5.7%	-3.4%[59 µM]	-3.4%
CCc1ccc(C(=O)c2cn(CC(=O)Nc3ccc4c(c3)OCO4)c3cc(OC)c(OC)cc3c2=O)cc1	6.4%	-34.8%	26.2%	·	-27.6%[59 µM]	79.4µM*
CCc1ccc(CNC(=O)c2nn(-c3ccc(C)cc3)c(=O)c3c2c2ccccc2n3C)cc1	4.7%	?	30.5%	·	-1.5%[59 µM]	·
O=C(Cn1cnc([N+](=O)[O-])c1)NCCc1ccccc1	·	-7.5%	20.6%	5.1%	28.2µM*	-28.8%
Cc1noc(C)c1COc1ccccc1C(=O)NCCc1ccc(S(N)(=O)=O)cc1	2.5%	-5.1%	29.4%	9.9%	26.9%	-2.6%
CC(C)=CCc1c(O)cc(O)c2c(=O)c3c(CC=C(C)C)c(O)ccc3oc12	·	56.2µM*	-22.9%	·	·	·
O=C(O)c1ccc(OCCn2ccnc2)cc1	7.2%	?	17.2%	14.8%	?	79.4µM*
O=Cc1cc(N=Nc2cccc(C(=O)O)c2)ccc1O	0.0%	-13.3%	8.8%	-7.2%	?	?
Fc1ccccc1COc1cccc(/C=N/n2cnnc2)c1	-2.1%	-14.8%	12.1%	20.0%	-7.4%[59 µM]	·
O=C(Cn1ccc2cc(S(=O)(=O)N3CCCCCC3)ccc21)NCc1ccccc1Cl	11.3%	-11.7%	15.0%	·	-22.3%[59 µM]	-11.5%
C#CCOCCOCCOCCNc1nc(N2CCOCC2)nc(N2CCN(C(=O)[C@H]([C@@H](C)CC)n3cc([C@@H](N)CC(C)C)nn3)CC2)n1	3.8%	-18.7%	30.7%	12.0%	11.4%[12.7 µM]	-9.0%
O=C(NN1C(=O)/C(=C/c2cccs2)SC1=S)c1ccncc1	3.6%	-30.9%	-13.3%	79.4µM*	44.7µM*	-25.0%
CCN(c1ccc(NC(=O)CSc2nnc3nc(C)cc(C)n23)cc1)C(C)C	3.0%	-32.0%	-4.8%	3.6%	44.7µM*	?
COc1ccc(S(=O)(=O)N2CCN(CC(=O)c3ccc(O)c(O)c3)CC2)cc1	-0.1%	?	16.2%	44.7µM*	28.2µM*	-37.8%
SMILES	TDP1 block	JMJD2A Tudor inh	HP1b chromo inh	Sfp PPTase inh	G9a block	BAZ2B block
Cc1ccc(C(=O)N(Cc2ccco2)c2ccccn2)cc1	4.7%	-2.6%	33.7%	·	-3.2%[59 µM]	-19.9%
O=C(COC(=O)c1nc(Cl)ccc1Cl)c1ccc[nH]1	1.1%	-16.3%	12.5%	·	-29.1%	?
CC(=O)NCCNc1ncnc2ccc(-c3ccccc3Cl)cc12	·	·	·	-6.3%	2.1%[0.501 µM]	·
c1ccc2c(NC3=NCCCCS3)cccc2c1	-2.5%	-28.7%	21.4%	15.2%	6.7%[59 µM]	3.3%
CCc1ccc(NC(=O)CSc2nc(-c3cccc(OC)c3)nc3c2Cc2c(CO)cnc(C)c2O3)cc1	5.1%	-17.6%	-14.7%	·	-22.1%[59 µM]	-18.9%
Cc1ccc(NC(=S)NCC2CCN(C(C)c3ccccc3)C2)cc1 (stereo not drawn)	0.0%	-9.8%	12.5%	-24.1%	50.1µM*	0.3%
Cc1ccccc1CNC(=O)c1ccccc1SCC(=O)NCc1ccco1	0.9%	-2.7%	39.1%	·	12.6µM*	-3.7%
CCc1ccc2occ(CC(=O)Nc3c(C(=O)Nc4ccc(OC)cc4)oc4ccccc34)c2c1	3.7%	-19.1%	2.7%	·	-1.2%[59 µM]	-1.8%
COc1ccc(OCCn2c(C(C)Oc3ccccc3)nc3ccccc32)cc1 (stereo not drawn)	6.1%	-5.9%	47.4%	·	8.4%[59 µM]	-0.4%
O=C(CC(=O)c1ccccc1)c1ccccc1	·	161.1%	285.3%	-29.9%	-4.2%[2.33 µM]	·
Cc1sc2ncnc(N3CCC(C(=O)Nc4cc(S(C)(=O)=O)ccc4Cl)CC3)c2c1C	-3.4%	-3.8%	41.7%	·	-35.7%	1.2%
C=CCNCC#CCOc1ccc(OC)cc1	-0.7%	6.31µM*	?	-18.6%	10µM*	?
COc1ccc(OC)c(C2C(C(=O)c3cccs3)=C(O)C(=O)N2CCN2CCOCC2)c1 (stereo not drawn)	·	-0.4%	25.3%	?	44.7µM*	20.0%
OCCOCCn1c(-c2ccccc2)nc(=S)c2c1CCCC2	4.9%	-10.3%	20.2%	?	50.1µM*	5.7%
